# NS1 inh: blocks influenza NS1 protein function. Potency, µM (titrated, usually from 46.1 µM), for inactives: at the highest dose activity, positive = more growth. 270,000 tested, 0.4% active; also: potency is read from the fitted curve at half-maximal effect; actives are rising curves; nearly all actives have a fitted effect of over 50% in size
#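 A cell-based growth assay was used: compounds that relieve NS1-induced slow growth of budding yeast raise OD600. Assay medium was yeast nitrogen base with ammonium sulphate and -URA supplement, pH 6.0, with 2% galactose.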
# SARS PLpro yeast: SARS-CoV PLP inhibition in yeast; AID 485353; Potency, µM (titrated, usually from 32.9 µM), for the others: top-dose activity, positive = growth rescue, most hits filed as activators; S. cerevisiae expressing SARS-CoV PLpro, growth rescue; 330,000 tested, 0.19% active; also: potency is read from the fitted curve at half-maximal effect; 0% is about no effect; nearly all actives have a fitted effect of over 55% in size
# Shiga inhibitor: Shiga toxin inhibition; Vero cells, Shiga toxin protein synthesis inhibition reporter; inhibition, % at 38.7 µM; 290,000 tested, 9.2% active; in the data active = inhibition mostly above about 28%, no sharp cut-off; inactive = mostly below about 43%; also: 0% is about no effect
# CHX counter: affects cycloheximide protein synthesis inhibition readout, counter-screen; 300,000 tested, 12% active; cell reporter, cycloheximide protein synthesis inhibition counterscreen; AID 2314; max response, %; in the data active = max response mostly above about 13%, no sharp cut-off; inactive = mostly below about 14%; also: read at 38.3 µM for the half of the compounds with a filed dose; 0% is about no effect
# The depositor's hits bear a star; i = inactive; ? = inconclusive; / = no result given. An excerpt weighted towards active compounds, which were near 12% of everything screened. Unless noted, calls follow the shape of the full dose curve.
SMILES,NS1 inh,SARS PLpro yeast,Shiga inhibitor,CHX counter
CC(=O)Nc1ccc(S(=O)(=O)N2CCC(c3nnc(-c4ccc(C)cc4)o3)CC2)cc1,-2%,-2%,-1,1
O=C(CSc1nnc(-c2ccncc2)o1)c1ccc2c(c1)OCCO2,1%,1%,-7,3
CCCCn1c(-c2cccs2)nc2oc3ccccc3c(=O)c2c1=O,8%,0%,-9,-2
O=c1cc(Nc2ccc3c(c2)OCCO3)[nH]c(=O)n1-c1ccc(Cl)cc1,-32%,-1%,12,9
O=C1C(C2=C(O)c3ccccc3C2=O)=Nc2ccccc21,-34%,-15%,65*,25*
Cc1ccc(NC(=O)c2ccc3c(c2)[nH]c(=O)n3C(C)C)cc1,/,-3%,-12,-2
O=C(NCc1ccco1)Nc1ccc(Br)cc1Cl,-39%,-11%,87*,48*
O=[N+]([O-])c1ccc2c(c1)nnn2-c1ccccc1,-11%,-5%,22,-2
COc1ccc(CCCC(=O)NC(C)c2ccccc2)cc1 (configuration not stated),-14%,10%,-2,1
CCCOc1ccc(NC(=O)C2CC(=O)N/C(=N/N=C(C)/C=C/c3ccc(N(C)C)cc3)S2)cc1 (configuration not stated),?,-12%,82*,40*
COc1cc(SC)ccc1C(=O)Nc1ccon1,-11%,-2%,60*,34*
Cc1ccc(C)c(C(C)NC(=O)Cc2cccs2)c1 (configuration not stated),0%,2%,-12,6
C/C(=N\Nc1ccc([N+](=O)[O-])cc1)c1ccco1,-17%,-29%,34*,47*
CCn1cc(C(=O)N(C)c2ccc(OC)cc2OC)c2cc(OC)c(OC)cc2c1=O,0%,-1%,58*,47*
COc1ccccc1OCC(=O)NCC1CCCN(Cc2cnn(C(C)C)c2)C1 (configuration not stated),16%,-5%,-31,8
O=c1c2cc3c(nc2[nH]c(=S)n1-c1ccccc1)CCCC3,3%,1%,1,-3
CCCN1C(=O)c2cc(C(=O)O)ccc2C1O (configuration not stated),13%,-1%,14,-5
C=CCNC(=S)N(CC=C)C1CCS(=O)(=O)C1 (configuration not stated),9%,5%,-2,-2
CCOc1cccc2sc(N(CCCN(C)C)C(=O)c3ccc(S(=O)(=O)N(C)CC4CCCO4)cc3)nc12 (configuration not stated),-8%,3%,-12,-3
c1csc(-c2csc(-c3cccs3)n2)c1,-21%,?,118*,30*
O=C(N/N=C/c1ccc(O)cc1)c1cc(C23CC4CC(CC(C4)C2)C3)[nH]n1,-1%,1%,48,2
CCc1nc2oc3ccccc3c(=O)c2c(=O)n1-c1ccc(C)cc1,0%,-1%,64*,41*
Cn1c(SCC(=O)c2ccc(O)c(O)c2)nnc1-c1cccs1,0%,-1%,11,26*
CCN(C(=O)Nc1cccc(Cl)c1)c1ccccc1,10%,3%,-5,-2
CCOc1cc(/C=N\NC(=O)c2c(C)nc3ccccn23)ccc1O,4%,-2%,/,13*
SMILES,NS1 inh,SARS PLpro yeast,Shiga inhibitor,CHX counter
O=C(Nc1cccc(Cl)c1)NC1CC2CCC1C2 (configuration not stated),-75%,-1%,/,23*
O=c1cc(Nc2ccc3c(c2)OCCO3)[nH]c(=O)n1C1CCCCC1,3%,6%,23*,3
N/C(=N\OC(=O)c1ccc(Cl)cc1)c1cccnc1,-102%,-13%,175*,42*
CCN(CC1COc2ccccc2O1)S(=O)(=O)c1ccc(C)cc1 (configuration not stated),-13%,-25%,0,-3
O=C(Cc1cc(=O)[nH][nH]1)N/N=C/c1cccc(Cl)c1Cl,10µM*,9%,-2,-4
Clc1ccccc1OCc1nc(-c2ccc(Br)o2)no1,-19%,-33%,70*,54*
NC(=O)C1CCN(C(=O)c2cc(-c3ccc(Cl)cc3)nc3ccccc23)CC1,/,17%,/,/
COCCCn1c(SCC(=O)Nc2ccc(C)cc2)nc2ccccc2c1=O,-34%,-1%,56*,13
CSCCC(NC(=O)c1ccc(Cl)c([N+](=O)[O-])c1)C(=O)N1CCN(C/C=C/c2ccccc2)CC1 (configuration not stated),/,1%,/,/
O=C(c1cc(-c2ccc(Cl)cc2)on1)N1CCOCC1,-2%,1%,111*,29*
O=[N+]([O-])c1ccc(COn2nnc3ccccc32)cc1,/,1%,45,14*
CCN1CCN(C(=O)c2nn(C)c3c2CS(=O)(=O)c2ccccc2-3)CC1,-6%,-1%,-5,-2
Cc1cc(C(=O)Nc2nnc(C(F)(F)F)s2)cs1,-91%,-2%,9,18*
COc1ccc(NC(=O)c2cccn(CC=C(C)C)c2=O)cc1,/,-1%,58*,40*
O=C(Nc1ccc(Cc2ccncc2)cc1)c1ccc(Cl)c([N+](=O)[O-])c1,5%,-9%,-2,8.6*
CN(CC(=O)Nc1n[nH]c(=S)s1)S(=O)(=O)c1cccc2cccnc12,9%,3%,-7,-5
COc1ccc2c(CC(=O)OCC(=O)Nc3sc4c(c3C#N)CCC(C)C4)coc2c1 (configuration not stated),14%,6%,6,13
Cc1cc(C(=O)CSc2n[nH]c(N)n2)c(C)n1-c1ccc2c(c1)OCO2,27%,4%,38,10*
O=C(Nc1ccc([N+](=O)[O-])cc1Cl)c1cc(Cl)ccc1O,-39%,/,/,/
O=C(NCCN1C(=O)S/C(=C\c2cccs2)C1=O)c1ccco1,0%,2%,37,46*
Cn1cnnc1SCC(=O)c1ccc2c(c1)OCCO2,-3%,-2%,49*,14
Cc1ccc(OCC(=O)NC2=NCCS2)cc1,19%,-8%,8,25*
COc1ccccc1CNC(=O)CCNS(=O)(=O)c1ccc2[nH]c(=O)oc2c1,18%,6%,7,-1
COC(=O)c1ccc(NC(=S)NC2CCc3ccccc32)cc1 (configuration not stated),1%,-2%,-11,1
O=C(CCS(=O)(=O)CCN1CCOCC1)NCNC(=O)CCS(=O)(=O)CCN1CCOCC1,-2%,20%,-14,-1
SMILES,NS1 inh,SARS PLpro yeast,Shiga inhibitor,CHX counter
COc1ccc(C(O)(C(=O)NNc2ccc(C)cc2)c2cccs2)cc1 (configuration not stated),-60%,-3%,2,-1
Fc1ccc2c(c1)/C(=N/Nc1ccccn1)CCS2,/,0%,58*,30*
O=C(O)[C@H]1O[C@H]1C(=O)O,1%,/,/,/
Cc1ccc(Cn2cccc(NC(=O)NC3CCCCC3)c2=O)cc1,-10%,1%,30,-2
O=[N+]([O-])c1ccc(C2=NN(c3ccccc3)C(c3ccco3)C2)cc1 (configuration not stated),3%,-2%,60*,34*
CC(C)(C)OC(=O)C[C@H]1C/C=C\C[C@@H](CC(=O)NCCO)C(=O)N[C@H](Cc2ccccc2)COC1=O,/,7%,/,/
O=C1OC2C[C@H]1[C@@H]1C(=O)N(Cc3ccccc3)CCC1C2I (some centres not stated),/,/,i,1
Cc1ccc(NC2Sc3ccccc3NC2=O)cc1Cl (configuration not stated),5%,-3%,26,13*
COc1ccc(S(=O)(=O)N2CCOCC2)cc1NC(=O)c1ccc(=O)[nH]c1,/,2%,/,/
COc1cc(/C=C2\SC(=S)N(CCC(=O)Nc3cccc(O)c3)C2=O)cc(OC)c1OC,5%,1%,/,8
CC(Sc1nnc(-c2ccccc2F)n1C1CC1)C(=O)NCc1ccco1 (configuration not stated),/,-17%,/,/
O=S(=O)(c1ccccc1)c1nc(-c2ccccc2)oc1N1CCCCC1,11%,4%,77*,24*
COc1ccc(N=Cc2oc3ccc4ccccc4c3c2O)cc1,/,-4%,72*,50*
O=C(O)c1cc(-c2ccc(-c3ccccc3)cc2)nc2cc3ccccc3cc12,-8%,/,/,/
CC(=O)c1ccc(N2C(=O)CC(N3CCN(S(=O)(=O)c4cc(C)ccc4C)CC3)C2=O)cc1 (configuration not stated),/,-4%,/,/

# Source: PubChem BioAssay
